The panel holds about 83,000 compounds, 20% with a hit somewhere; the sample as a whole holds those more often.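 Single-concentration screen, 48 h exposure, 96-well plates. Endpoint: percent growth. Below 10 = active.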 Activity calls are given as the source filed them.
Tested on: ACHN renal
Test: NCI-60 one-dose screen, 48 h (100 = growth as untreated, 0 = no growth, -100 = all killed)
Conditions: 10 µM unless noted
Procedure: Growth inhibition of the ACHN human tumor cell line is measured as a screen for anti-cancer activity. Cells are grown in 96 well plates and exposed to the test compound for 48 hours. Compounds are tested at a single concentration, which is 10^-5 M for most compounds. The reported endpoint is percent growth (GI% or GIPRCNT), where numbers from 0 - 100% represent growth inhibition, and numbers from -100% - 0 represent cell death. For example, a value of 40 represents 60% growth inhibition. A value of 0 means no net growth occurred over the course of the experiment. A value of -40 indicates 40% of cells at the beginning of the experiment died by the end of the experiment. A value of -100 means all cells are dead at the end of the experiment.
NCI-60 Human Tumor Cell Lines Screen was performed using the standard one-dose NCI protocol, which is described in more detail at https://dtp.cancer.gov/discovery_development/nci-60/default.htm.
Compounds with GIPRCNT values below 10 were considered active. Activity score was based on GIPRCNT using the following formula: […]
Score is 0 for GIPRCNT values of 100 or above, 50 for GIPRCNT values of 0, and 100 for GIPRCNT values of -100.

| SMILES | growth |
| --- | --- |
| COc1cc(CNC(=O)CCSc2nc3ccccc3c(=O)n2Cc2cc(OC)c(OC)c(OC)c2)cc(OC)c1OC | 48.9% (inactive) |
| COc1ccc2c(c1)C(=O)/C(=C/c1ccc(O)cc1)O2 | 96.4% (inactive) |
| CCC(=O)Oc1cc(/C=C/C(=O)O[C@H]2C[C@H]3CN4CCc5c([nH]c6cc(OC)ccc56)[C@@H]4C[C@@H]3[C@@H](C(=O)OC)[C@@H]2OC)ccc1OC | 46.2% (inactive) |
| Cc1ccnc2nc(C(=O)OCC(=O)Nc3ccc(-c4ccccc4)cc3)nn12 | 107% (inactive) |
| C=C1C(=O)O[C@H]2[C@H](O)[C@@H](C)CCC/C(C)=C/CC[C@@]3(C)O[C@@H]3C[C@@H]12 | 96% (inactive) |
| CC/C=C\C/C=C\C[C@H](O)C/C=C1/C(=O)C=C[C@H]1C/C=C\CCC(=O)OC | 26.9% [8.25 µM] (inactive) |
| O=C(CCC(=O)OC1CCCC1)OC1CCCC1 | 95% (inactive) |
| O=c1oc2c([nH]c3ccc4ccccc4c32)c2ccccc12 | 110% (inactive) |
| COc1c(NC[C@H]2OC(O)[C@H](O)[C@@H](O)[C@@H]2O)c(=O)c1=O (stereo not given in full) | 105% (inactive) |
| C=C1C(=O)O[C@H]2[C@H]1CC/C(COC(=O)NCCc1ccc(Br)cc1)=C\CC[C@@]1(C)O[C@@H]21 | -60.1% (active) |
| CCCCCCCCCCn1cc[n+](C)c1 | 45% (inactive) |
| O=C(/C=C/CN1CCOCC1)Nc1cc2c(Nc3cccc(Cl)c3F)ncnc2cc1OCCOC(F)F | 22.2% (inactive) |
| CCN(Cc1ccc(CN(CC)C(=O)C(Cl)(Cl)Cl)cc1)C(=O)C(Cl)(Cl)Cl | 91.1% (inactive) |
| COc1cc(/C=C\c2cc(OC)c(OC)c(OC)c2)cc(N/C=C\C(=O)c2c[nH]c3ccccc23)c1OC | -100% (active) |
| O=C1Nc2ccc(Br)cc2C1=N/C=c1\[nH]c(=O)/c(=C/c2ccc(Cl)cc2)s1 | 90.8% (inactive) |
| Cc1cc2c(c(=O)o1)C(c1ccc(OC(=O)N3CCOCC3)cc1)C(C#N)=C(N)O2 (stereo not given) | 102% (inactive) |
| Cn1cc(C=O)c2ccccc21 | 93.5% (inactive) |
| O=C1CCCCC=C1C[N+](=O)[O-] | 75.8% (inactive) |
| CC(C)(C)c1ccc(S(=O)(=O)Oc2ccc3c4c(c(=O)oc3c2)CCCCC4)cc1 | 30.3% (inactive) |
| COc1ccc2c(c1)C=CC(C#N)N2C(=O)c1ccccc1 (stereo not given) | 33.9% (inactive) |

| SMILES | growth |
| --- | --- |
| Cc1nc(Nc2cccnc2)sc1C(=O)/C=C/c1ccc(Cl)cc1 | 40.1% (inactive) |
| O=C(CNC1CCCCC1)Nc1ccc(-c2nc3ccccc3s2)cc1 | 99.1% (inactive) |
| COc1ccc(-c2nc(-c3ccccc3)c(-c3ccccc3)n2C2CC2)cc1OC1CCCCC1 | 53.8% (inactive) |
| CN=S(=O)(NC(=O)c1ccc(Cl)cc1Cl)c1ccc(Br)s1 (stereo not given) | 102% (inactive) |
| O=C1N=C(c2c(-c3[nH]c(=O)c4ccc(Br)cc4c3O)c(O)c3ccccc3c2O)C(=O)c2cc(Br)ccc21 | -54% (active) |
| O=c1oc2cc(OS(=O)(=O)c3ccc(F)cc3)ccc2c2c1CCCCC2 | 84.9% (inactive) |
| COc1cc(-c2nc(-c3nc4ccccc4[nH]3)cc3c2[nH]c2ccccc23)cc(OC)c1OC | 51.4% (inactive) |
| O=C(c1ccncc1)N1N=C(c2ccc(Cl)cc2)CC1c1c[nH]c2ccccc12 (stereo not given) | 94.8% (inactive) |
| Nc1c(C(=O)Nc2ccccc2)sc2nc3c(cc12)CCC3 | 96% (inactive) |
| O=C(Nc1ccc(I)cc1)c1cccc([N+](=O)[O-])c1O | 21.8% (inactive) |
| N#CC1=C(N)OC2=C(C(=O)CCC2)C1c1ccco1 (stereo not given) | 104% (inactive) |
| O=C(CC(O)c1ccncc1)c1ccccc1 (stereo not given) | -28.5% (active) |
| O=S(=O)(NCCCNc1cc(-c2cn(-c3ccccc3)nc2-c2cccc(O)c2)ccn1)c1ccc(Br)cc1 | 10.2% (inactive) |
| CN1CCN(CCCOc2ccc3nc(Nc4ccc(C(F)(F)F)c(Cl)c4)ccc3c2)CC1 | 3.12% (active) |
| COc1ncc(-c2ccc3ncnc(Nc4cccc(Cl)c4)c3c2)cc1N(S(C)(=O)=O)S(C)(=O)=O | 22% (inactive) |
| NC(N)=NC(N)=Nc1ccccc1-c1ccccc1 | 106% (inactive) |
| COc1cc(Cn2c(SCC(=O)Nc3cc(OC)c(OC)c(OC)c3)nc3ccccc3c2=O)cc(OC)c1OC | 33.4% (inactive) |
| Cc1ccc2nc(-c3c(CCCO)noc3N)[nH]c(=O)c2c1 | 113% (inactive) |
| COc1ccc(NC(=O)CSc2nc3ccccc3c(=O)n2Cc2cc(OC)c(OC)c(OC)c2)cc1 | 80.6% (inactive) |
| CN(C)c1ccc(/C=C\N=Nc2ccc(Br)cc2)cc1 | 60.4% (inactive) |

Reference: PubChem BioAssay (NCI)
